PubChem BioAssay AID2012 (Sanford-Burnham Center for Chemical Genomics, 2009)
Hit rate of the full screen: of about 290,000 compounds, about 2,700 (0.93%) were called active. The rule behind the calls is not given here. Shown is part of a subset that was picked to be rich in actives.

Biological target: Eukaryotic translation initiation factor 4H (Homo sapiens) (UniProt Q15056)
Test: human eIF4H binding inhibitors, primary screen, translation initiation inhibitor project, biochemical, uHTS, fluorescence polarization (AID 2012);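 note: calls also rest on retests at 20 µM and on dose response follow-up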
Settings: eIF4H fluorescence polarization binding assay, stronger effect = higher value

| SMILES | inhibition (at 35 µM) | inhibition (confirmation average, at 20 µM) [%] |
| --- | --- | --- |
| COc1ccc(NS(=O)(=O)c2cc(NC(=O)C3CCCCC3)ccc2N2CCOCC2)cc1 | 13.7% (active) | 81.1 |
| Fc1ccccc1CNC(=S)Nc1ccc(Cl)cc1 | 0.6% (active) | 106 |
| O=S(=O)(Nc1cccc(-n2cnnn2)c1)c1cnc(Cl)c(Cl)c1 | -5.5% (inactive) | – |
| CC1CCCCN1CCCNc1ccc(C(CC(N)=O)NC(=O)c2ccccc2)cc1[N+](=O)[O-] (stereo not drawn) | -8.3% (inactive) | – |
| CCOC(=O)c1sc2nc(CSc3ccccc3)[nH]c(=O)c2c1C | 2.6% (inactive) | – |
| Cc1cc(C)c2c(-c3ccc(F)cc3)c(C#N)c(=O)n(C)c2n1 | -1.8% (inactive) | – |
| O=C(NC1CCCC1)C(=O)c1c[nH]c2ccccc12 | -6.1% (inactive) | – |
| O=C(CN1CCC(NC(=O)Nc2ccccc2)CC1)Nc1cccc([N+](=O)[O-])c1 | -3.5% (inactive) | – |
| Nc1ncc(CN2CCCC(C(=O)Nc3ccc(-c4ccco4)cc3)C2)cn1 (stereo not drawn) | -17.3% (inactive) | – |
| O=C1CCCC(O)=C1N=Nc1ccc2ncsc2c1 | 69.2% (active) | 94.3 |
| COc1ccc(-c2nc3n(c(=O)c2C#N)CCS3)c(OC)c1 | 5.3% (inactive) | – |
| COc1ccc(Br)cc1/C=N/NC(=O)c1cccc(S(=O)(=O)N2CCOCC2)c1 | -3.8% (inactive) | – |
| CN1/C(=C\C(=O)c2cccnc2Cl)C(C)(C)c2ccccc21 | -6.3% (inactive) | – |
| O=C(/C=C/Sc1ncn[nH]1)c1ccc(Cl)cc1 | 60.7% (active) | 65.7 |
| Cc1cccc(NS(=O)(=O)c2ccc(C(=O)NCC(C)(C)N3CCOCC3)cc2)c1C | -0.1% (inactive) | – |
| C=CCNC(=O)CSc1nc2scc(-c3ccco3)c2c(=O)n1CC=C | 49.9% (inactive) | – |
| Cc1c(CC(=O)N2CCN(C(=O)C3COc4ccccc4O3)CC2)c(=O)oc2c(O)c(O)ccc12 (stereo not drawn) | 61% (active) | 103 |
| CC(=O)NCCNC(=O)c1cc(-c2cccc3ccccc23)nc2ccccc12 | 0.8% (inactive) | – |
| CCn1cc(C(=O)NCCC(=O)NCCO)c(=O)c2cc3c(cc21)OCO3 | 13.7% (inactive) | – |
| O=[N+]([O-])c1cc(Cl)cc(/C=N/NC(=S)Nc2cc(S(=O)(=O)N3CCOCC3)ccc2Cl)c1O | 89.6% (active) | – |
| C=CCn1c(=S)[nH]c2scc(-c3ccco3)c2c1=O | 94.1% (active) | – |
| Cc1nc2c(c(=O)n1Cc1ccco1)c1nc3ccccc3nc1n2Cc1ccccc1 | 68.6% (active) | – |
| COc1cccc(OC)c1C(=O)Nc1c(C(=O)N2CCN(c3ccccn3)CC2)oc2ccccc12 | -10.2% (inactive) | – |

| SMILES | inhibition (at 35 µM) | inhibition (confirmation average, at 20 µM) [%] |
| --- | --- | --- |
| CCOc1cnc(C(=O)NNC(=O)c2ccccc2Br)o1 | 85.7% (active) | 95 |
| Cc1ccnc2nc(C(=O)Nc3nnc(-c4ccccc4)o3)nn12 | 79.8% (active) | 77.1 |
| O=C(COC(=O)c1cnc(Cl)c(Cl)c1)NCc1ccco1 | -1.2% (inactive) | – |
| CC(=O)Nc1ccc(NC(=O)c2sc3nc4c(c(-c5ccc(C)cc5)c3c2N)CCC4)cc1 | -0.5% (inactive) | – |
| S=C(NCc1ccco1)Nc1ccc2c(c1)OCCO2 | -2.7% (active) | 51.4 |
| O=C(Nc1ccccc1)C1CCN(C(=O)c2ccc(Br)cc2)CC1 | -11% (inactive) | – |
| COC(=O)c1ccc(COc2ccc(/C=C/C(=O)c3ccc(OC)c(CSCC(=O)O)c3)cc2OC)cc1 | 81% (active) | 68.7 |
| CCOc1ccc(OCC(=O)Nc2c3c(nn2C(C)(C)C)CS(=O)(=O)C3)cc1 | -13.7% (inactive) | – |
| CC(C)c1ccc(OCC(O)CN2CCN(c3ccccn3)CC2)cc1 (stereo not drawn) | -9.3% (inactive) | – |
| CC(=O)c1cccc(NC(=O)C2CCN(C(=O)c3ccccc3Cl)CC2)c1 | 3.5% (inactive) | – |
| C=CCOc1cccc(CNCc2cccnc2)c1 | 10.5% (inactive) | – |
| O=C(NCCN1CCOCC1)c1ccc(/C=C2\Sc3ccccc3N(Cc3ccc(F)cc3)C2=O)cc1 | -7.3% (inactive) | – |
| Cc1nn(Cc2ccccc2)c(C)c1NS(=O)(=O)c1ccccc1 | -5.2% (inactive) | – |
| CC(c1ccccn1)N(C)C(=O)c1ccc2nc(Cc3cccc(Cl)c3)oc2c1 (stereo not drawn) | -0.5% (inactive) | – |
| O=C(NCc1ccco1)/C(=C/c1ccco1)NC(=O)c1ccccc1 | 3.9% (inactive) | – |
| CC(C)CN(CC(C)C)C(=O)CN1c2cccc3cccc(c23)S1(=O)=O | -14.9% (inactive) | – |
| O=C(OCC1O[C@@H](OC(=O)c2cc(O)c(O)c(O)c2)[C@@H](OC(=O)c2cc(O)c(O)c(O)c2)[C@@H](OC(=O)c2cc(O)c(O)c(O)c2)[C@@H]1OC(=O)c1cc(O)c(O)c(O)c1)c1cc(O)c(O)c(O)c1 (stereo partly drawn) | 92% (active) | – |
| Cc1cc(S(=O)(=O)N2CCOCC2)ccc1OCC(=O)N1CCOCC1 | -9.8% (inactive) | – |
| c1ccc(CCC2=NCCn3cccc32)cc1 | 61.9% (active) | – |
| COc1cc2c(cc1OC)CN(C(=O)c1cc(S(=O)(=O)N3CCCCC3)ccc1Cl)CC2 | -13.7% (inactive) | – |
| CC1CN(C(=O)CCC(=O)NCCCN2CCC(Cc3ccccc3)CC2)c2cc(Cl)ccc2O1 (stereo not drawn) | 6% (inactive) | – |
| CCCCc1ccc(NC(=O)NCc2cccnc2)cc1 | -1.5% (inactive) | – |
| COc1ccc(-c2csc(NC3OC(=O)c4ccccc43)n2)cc1 (stereo not drawn) | 2.1% (inactive) | – |

| SMILES | inhibition (at 35 µM) | inhibition (confirmation average, at 20 µM) [%] |
| --- | --- | --- |
| COc1ccc(OC)c(S(=O)(=O)n2c([N+](=O)[O-])cnc2C)c1 | -9.3% (inactive) | – |
| NC(=O)CN1CCCC1c1ccc2c(c1)OCCO2 (stereo not drawn) | 4.2% (inactive) | – |
| Cc1cccc(OCC(=O)NCCCNC(=O)c2ccccn2)c1 | -28.2% (inactive) | – |
| Cc1nc(C)c(-c2nnc(-c3cccc(S(=O)(=O)N(C)C)c3)o2)cc1C(=O)NN | -1.3% (inactive) | – |
| O=C1CCCC(O)=C1N=Nc1ccc(S(=O)(=O)N2CCOCC2)cc1 | 27.7% (inactive) | – |
| CC(NC(=O)COc1ccc(-c2ccccc2)cc1)C1CCCO1 (stereo not drawn) | -6.9% (inactive) | – |
| CCN(CC)c1ccc(/C=N/NC(=O)c2cnccn2)c(O)c1 | 1.5% (inactive) | – |
| COc1cc(C(=O)N2CCN(C)CC2)cc(OC)c1OC | -6.9% (inactive) | – |
| CCN(C(=O)COC(=O)c1cc(S(=O)(=O)N2CCc3ccccc32)ccc1OC)C1CCS(=O)(=O)C1 (stereo not drawn) | 3.9% (active) | 71.9 |
| CCOC(=O)C(Cc1ccccc1)NC(=O)CCC(=O)c1ccc(OC)cc1 (stereo not drawn) | -3.3% (inactive) | – |
| COc1ccccc1C(=O)COC(=O)CNS(=O)(=O)c1ccc(NC(C)=O)cc1 | -9.9% (inactive) | – |
| CCCCCCc1cc2cc(-c3nnc(-c4ccccc4)o3)c(=O)oc2cc1O | 70.4% (active) | – |
| Cc1cc2occ(CC(=O)NNC(=O)c3ccccc3F)c2cc1C | -3% (inactive) | – |
| COc1ccc(NC(=O)CN(C)C(=O)CNC(=O)C2CCCCC2)cc1 | -4% (inactive) | – |
| COc1cc(/C=N/NC(=O)c2cc(C)n(-c3ccc(F)cc3)c2C)cc(OC)c1O | 0.7% (inactive) | – |
| COc1ccc(OC)c(-n2c(-c3ccn[nH]3)n[nH]c2=S)c1 | -6% (inactive) | – |
| CCOC(=O)c1c(C)[nH]c2c1-c1ccccc1C(=O)C2=O | -11% (inactive) | – |
| NS(=O)(=O)c1ccc(NC(=O)COC(=O)c2cc3ccccc3oc2=O)cc1 | -1.4% (inactive) | – |
| COc1ccccc1CCNC(=O)c1c(C)nn(CC(C)C)c1Cl | -10.7% (inactive) | – |
| Cn1cccc1/C=N/NC(=O)CNc1cccc2ccccc12 | -6.2% (inactive) | – |
| O=C1OCC2=C1C(c1ccccc1)CC(=O)N2c1cccc(F)c1 (stereo not drawn) | 4.2% (active) | 96.6 |
| CCOc1ccc(NC(=S)N2CCC(NC(=O)c3ccccc3)CC2)cc1 | -8.9% (inactive) | – |
| CCC(Cc1ccccc1)NS(=O)(=O)c1ccc2c(c1)NC(=O)CS2 (stereo not drawn) | -2.9% (inactive) | – |

| SMILES | inhibition (at 35 µM) | inhibition (confirmation average, at 20 µM) [%] |
| --- | --- | --- |
| Cc1ccc(CNC(=O)CCN2C(=O)[C@@H]3Cc4ccccc4CN3C2=O)cc1 | -3.4% (inactive) | – |
| COC(OC)c1ccnc(SCc2ccccc2Cl)n1 | 2% (inactive) | – |
| Cc1cc(F)ccc1S(=O)(=O)N1CCCOC1CNC(=O)C(=O)NCCC1=CCCCC1 (stereo not drawn) | -0.8% (inactive) | – |
| Cc1ccccc1CN1CCC(C(=O)Nc2ccc(Oc3cccnc3)cc2)CC1 | -4.5% (inactive) | – |
| O=C(Nc1ccc(Cl)c(Cl)c1)c1ccccc1NC(=O)C1CC=CCC1C(=O)O (stereo not drawn) | -5.2% (inactive) | – |
| CCOC(=O)C1CCN(Cc2ccc(-c3ccccc3)cc2)CC1 | 3.6% (inactive) | – |
| CCN1CCN(CCNC(=O)c2ccc3c(c2)NC(=O)/C(=C\c2ccc(OC)c(OC)c2)S3)CC1 | 22.4% (inactive) | – |
| CCNC(=S)NNC(=O)C1CCN(Cc2ccccc2)CC1 | 1.5% (inactive) | – |
| C/C(=N\NC(=O)COc1ccc(C)cc1[N+](=O)[O-])c1ccc2c(c1)OCCO2 | -2.1% (inactive) | – |
| CCCCSCCCNC(=O)C1CCC(CNS(=O)(=O)c2ccc(NC(C)=O)cc2)CC1 (stereo not drawn) | 2.4% (inactive) | – |
| Cc1ccc(N2C(=O)C3C4C=CC(CC4)C3C2=O)cc1Br (stereo not drawn) | -2.9% (inactive) | – |
| COc1ccc(-c2csc(Nc3ccc(O)cc3)n2)cc1 | 9.7% (inactive) | – |
| CC1CSc2nnc(CCc3ccccc3)n21 (stereo not drawn) | -1.5% (inactive) | – |
| O=C(OCc1cc2ccccc2[nH]c1=O)c1cccnc1 | -7.3% (inactive) | – |
| COc1ccccc1C(=O)N/C(=C/c1ccco1)C(=O)Nc1ccc(C(=O)O)cc1 | 59.8% (active) | 65.3 |
| CN1CCN(C(=O)c2ccccc2NC(=O)COc2ccccc2Cl)CC1 | -9.2% (inactive) | – |
| O=C(CCCN1C(=O)/C(=C\c2ccco2)SC1=S)Nc1cccc2ccccc12 | 91.9% (inactive) | -11.3 |
| COc1cccc(NC(=O)C(=O)c2cn(CC(=O)N3CCOCC3)c3ccccc23)c1 | -12.2% (inactive) | – |
| CCCCc1nc2cc(C(=O)N3CCCCC3CCO)ccc2o1 (stereo not drawn) | -1.1% (inactive) | – |
| CCCOc1ccc(/C=N/NC(=O)C2CC2)c(OCCC)c1 | -12.1% (inactive) | – |
| O=C(CCc1ccccc1)NNC(=O)COc1ccc(Cl)cc1 | 0.4% (inactive) | – |
